# PubChem BioAssay (EPA / NIEHS)
# Results filed as inconclusive are left out. The source made the active and inactive calls. Rule for the calls, unless noted: active = hit-call score of the fitted dose curve at least 0.9, where 1 is the maximum; inactive = score below 0.9.
# Experiments:
# [1] = Tanguay_ZF_120hpf_MUSC: Oregon State University Tanguay Lab 120 Hour Post-fertilization zebrafish Assay for Muscle Malformation (AID 2284401)
# In short: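 Dechorionated Tropical 5D wild-type zebrafish embryos exposed statically from 6 to 120 hpf at 28C, one per well, in 0.64% DMSO. Muscle malformation scored present/absent by brightfield microscopy at 120 hpf, fitted against DMSO.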
# [2] = UKN2_HCS_IMR90_neural_migration: University of Konstanz (UKN) Leist Lab Neural Crest Cell Migration Assay in human induced IMR90 Pluripotent Stem Cells (UKN2) (AID 2284204); details: actives raise or lower the signal
# In short: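 iPSC-derived IMR90 neural crest cells on PLO/laminin/fibronectin were seeded around silicone stoppers; after stopper removal, migration in N2-S medium with EGF and FGF ran 24 h before 24 h chemical exposure. Calcein-AM/Hoechst high-content imaging; bidirectional fit versus DMSO.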
# [3] = CCTE_Shafer_MEA_dev_firing_rate_mean: CCTE's Neural Network Formation Assay for Mean Firing Rate, Shafer Lab (AID 2284031);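 note: curve fitted for loss of firing so AC50 reflects decreased mean firing rate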
# In short: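 Rat primary cortical neurons were seeded on multielectrode arrays and treated from plating through day 12, with redosing at each feed. Spontaneous spiking was recorded four times; mean firing rate AUC was fitted downward against DMSO.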
# [4] = CCTE_Shafer_MEA_dev_per_burst_spike_percent: CCTE's Neural Network Formation Assay for Percent of Spikes in a Burst, Shafer Lab (AID 2284032);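 note: fitted as a decrease in burst spike percentage below DMSO baseline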
# In short: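 Rat primary cortical neurons on 16-electrode MEA wells, dosed from plating day 0 for 12 days with renewal on DIV 5 and 9; spikes-in-bursts percentage averaged over bursting electrodes, collapsed as AUC across days 5, 7, 9, 12; loss direction versus DMSO.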
# [5] = CCTE_Shafer_MEA_dev_active_electrodes_number: CCTE's Neural Network Formation Assay for Number of Active Electrodes, Shafer Lab (AID 2284040; active = hit-call score of the fitted dose curve at least 0.9, where 1 is the maximum;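 note: potency for loss of active electrodes versus DMSO so lower counts are hits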)
# In short: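 Primary rat cortical neurons on 16-electrode MEA wells, exposed from day 0 through day 12 with compound renewed at DIV 5 and 9 feeds. Active electrodes (mean firing ≥5 spikes/min) counted at DIV 5, 7, 9, 12; trapezoidal AUC across days, loss-of-signal versus DMSO.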
# [6] = CCTE_Shafer_MEA_dev_burst_rate: CCTE's Neural Network Formation Assay for Burst Rate, Shafer Lab (AID 2284042);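 note: potency for loss of burst rate below DMSO control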
# In short: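 Exposure ran continuously over 12 days of network development in rat cortical cultures, with compound refreshed during full media changes on DIV 5 and 9. Single-electrode bursts per recording time, well-mean over active electrodes, trapezoidal AUC across days 5–12, fitted downward relative to DMSO.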
# [7] = CCTE_Shafer_MEA_dev_bursting_electrodes_number: CCTE's Neural Network Formation Assay for Number of Bursting Electrodes, Shafer Lab (AID 2284043; active = hit-call score of the fitted dose curve at least 0.9, where 1 is the maximum;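 note: potency is for loss of bursting electrodes relative to DMSO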)
# In short: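 Primary rat cortical neurons were cultured on PEI-coated 48-well MEA plates (16 electrodes/well) and exposed from plating through day 12, with compound renewed at feeds on DIV 5 and 9. Electrodes bursting ≥1 per 2 min were counted on DIV 5, 7, 9, 12; trapezoidal AUC taken.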
# [8] = CCTE_Shafer_MEA_dev_per_burst_interspike_interval: CCTE's Neural Network Formation Assay for Burst Interspike Interval, Shafer Lab (AID 2284044);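 note: mean spike spacing inside bursts as AUC over recordings on days 5 7 9 12; potency for a decrease of within-burst interspike interval below DMSO level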
# In short: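 Neurons from rat cortex plated onto PEI-coated MEA wells with laminin […] at 1.5 x 10^5 cells/well, then treated from day 0. Media and compound fully replaced on DIV 5 and 9. Extracellular spontaneous firing recorded four times; interspike interval per burst summarised as AUC.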
# [9] = CCTE_Shafer_MEA_dev_burst_duration_mean: CCTE's Neural Network Formation Assay for Mean Burst Duration, Shafer Lab (AID 2284045);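 note: curve fitted for loss meaning shorter burst duration than DMSO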
# In short: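 Primary rat cortical neurons on PEI-coated 16-electrode MEA wells, exposed from plating through day 12 with compound renewed at DIV 5 and 9; spontaneous activity recorded days 5, 7, 9, 12. Well-mean burst duration collapsed as trapezoidal AUC, fitted for loss versus DMSO.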
# [10] = CCTE_Shafer_MEA_dev_interburst_interval_mean: CCTE's Neural Network Formation Assay for Mean Interburst Interval, Shafer Lab (AID 2284046);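 note: well-mean interburst interval of bursting electrodes as AUC over four recording days; curve fitted for decrease in interburst interval relative to DMSO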
# In short: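 Primary rat cortical neurons on PEI-coated 48-well MEA plates (laminin added with cells at plating) (16 electrodes/well), exposed from plating day 0 with renewal at DIV 5 and 9. Mean inter-burst interval averaged over bursting electrodes, AUC across days 5, 7, 9, 12; DMSO baseline.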
# [11] = CCTE_Shafer_MEA_dev_inter_network_spike_interval_mean: CCTE's Neural Network Formation Assay for Mean Inter-network Spike Interval, Shafer Lab (AID 2284047)
# In short: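 Mean time between consecutive network-spike peaks, recorded extracellularly (adaptive spike detection) on DIV 5, 7, 9 and 12, summarized as trapezoidal AUC. Rat cortical cultures on MEAs dosed continuously days 0–12, re-dosed at feeds; loss-of-signal fit relative to DMSO.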
# [12] = CCTE_Shafer_MEA_dev_network_spike_number: CCTE's Neural Network Formation Assay for Number of Network Spikes, Shafer Lab (AID 2284048);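 note: synchronized bursts across electrodes counted on days 5 7 9 12 and integrated as AUC; fit as a loss of signal meaning fewer network spikes than DMSO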
# In short: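 Primary rat cortical neurons were seeded at 1.5 x 10^5 cells/well on PEI-coated 16-electrode MEA wells with laminin, exposed from plating day 0, compound renewed at DIV 5 and 9. Network spikes were recorded on days 5, 7, 9, 12 and summarized as trapezoidal AUC versus DMSO.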
# [13] = CCTE_Shafer_MEA_dev_spike_duration_mean: CCTE's Neural Network Formation Assay for Mean Spike Duration, Shafer Lab (AID 2284051);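 note: mean network spike duration pooled as area under curve over DIV 5 to 12 recordings; potency for a decrease in mean network spike duration versus DMSO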
# In short: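 Spontaneous activity was recorded on days 5, 7, 9 and 12 from rat cortical cultures grown on microelectrode arrays and dosed continuously from day 0, with media and compound renewed after the DIV 5 and 9 recordings. Network-spike duration was collapsed by area under the curve.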
# [14] = CCTE_Shafer_MEA_dev_network_spike_duration_std: CCTE's Neural Network Formation Assay for Standard Deviation of Network Spike Duration, Shafer Lab (AID 2284052);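 note: hits are decreases in network spike duration SD versus DMSO vehicle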
# In short: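 Network spike duration variability was collapsed across recordings on days 5, 7, 9 and 12 by trapezoidal area-under-curve and fitted downward against DMSO. Cultures were rat cortical neurons on PEI-coated MEA plates, dosed continuously from plating, refed with compound DIV 5/9.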
# [15] = CCTE_Shafer_MEA_dev_per_network_spike_spike_number_mean: CCTE's Neural Network Formation Assay for Mean Number of Spikes in a Network Spike, Shafer Lab (AID 2284053);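 note: fitted as decrease in spikes per network spike relative to DMSO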
# In short: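 Mean spike count within each network spike, taken in a 0.05 s window at its peak, was recorded on days 5, 7, 9 and 12 and integrated as trapezoidal area under the curve. Rat cortical cultures on MEA plates received continuous compound from day 0, refreshed at medium changes on DIV 5 and 9.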
# [16] = CCTE_Shafer_MEA_dev_per_network_spike_spike_percent: CCTE's Neural Network Formation Assay for Percent of Spikes in a Network Spike, Shafer Lab (AID 2284054)
# In short: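 Primary rat cortical neurons on 16-electrode MEA wells (PEI-coated, laminin at plating), exposed from day 0 with renewal at DIV 5 and 9; spikes within 0.05 s of network-spike peaks over total spikes, AUC across days 5, 7, 9, 12.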
# [17] = CCTE_Shafer_MEA_dev_mutual_information_norm: CCTE's Neural Network Formation Assay for Mutual Information Normalization, Shafer Lab (AID 2284091);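 note: mutual information between electrodes summarised as area under curve across four recording days; potency is for a decrease in mutual information relative to DMSO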
# In short: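 Rat cortical cultures, 48-well MEA, continuous exposure DIV 0–12 with full media/compound change DIV 5 and 9. Readout: inter-electrode mutual information, AxIS adaptive spike detection; AUC across DIV 5/7/9/12 recordings; DMSO baseline, negative fitting direction.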
# [18] = CCTE_Shafer_MEA_dev_correlation_coefficient_mean: CCTE's Neural Network Formation Assay for Mean Correlation Coefficient, Shafer Lab (AID 2284093);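 note: well mean pairwise spike train correlation integrated as AUC over recording days 5 to 12; potency fitted for loss of correlation relative to DMSO vehicle wells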
# In short: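 Primary rat cortical neurons on PEI-coated 48-well MEA plates (16 electrodes/well) were exposed from plating day 0 through DIV12, with compound renewed at DIV5 and 9. Pairwise spike correlations were averaged per well; trapezoidal AUC across DIV5, 7, 9, 12.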
structure (smiles),measurement,setting,value
O=C(O)C(F)(F)C(F)(F)C(F)(F)C(F)(F)C(F)(F)C(F)(F)C(F)(F)C(F)(F)C(F)(F)C(F)F,outcome,[1],inactive
O=C1N[C@@H]2C(=C[C@H](O)[C@@H](O)[C@H]2O)c2cc3c(c(O)c21)OCO3,AC50,[2],0.047 µM (active)
O=S(=O)(Cl)C(F)(F)C(F)(F)C(F)(F)C(F)(F)C(F)(F)C(F)(F)C(F)(F)C(F)(F)F,outcome,[1],inactive
C=C(C)C(=O)OCCC(F)(F)C(F)(F)C(F)(F)C(F)(F)C(F)(F)C(F)(F)F,outcome,[1],inactive
CC1(C)C(C=C(Cl)Cl)[C@H]1C(=O)O[C@H](C#N)c1cccc(Oc2ccccc2)c1 (stereo partly specified),outcome,[2],inactive
CC1(C)[C@H](C=C(Cl)Cl)[C@H]1C(=O)OCc1c(F)c(F)cc(F)c1F,AC50,[3],23.4 µM (active)
same,AC50,[4],23.1 µM (active)
same,AC50,[5],23 µM (active)
same,AC50,[6],23.7 µM (active)
same,AC50,[7],23.3 µM (active)
same,AC50,[8],13.7 µM (active)
same,AC50,[9],9.92 µM (active)
same,AC50,[10],13.9 µM (active)
same,outcome,[11],inactive
same,AC50,[12],23.3 µM (active)
same,AC50,[13],22.8 µM (active)
same,outcome,[14],inactive
same,AC50,[15],13.1 µM (active)
same,AC50,[16],12.8 µM (active)
same,AC50,[17],13.4 µM (active)
same,AC50,[18],10.7 µM (active)
same,outcome,[2],inactive
O=C(O)C(F)(F)C(F)(F)C(F)(F)C(=O)O,outcome,[1],inactive
COC(F)(C(F)F)C(F)(F)F (stereo unspecified),outcome,[1],inactive
OCCCC(F)(F)C(F)(F)C(F)(F)C(F)(F)C(F)(F)C(F)(F)C(F)(F)C(F)(F)F,outcome,[1],inactive
O=[As](O)(O)O,outcome,[2],inactive
